Hit rate of the full screen: of about 88,000 compounds, about 260 (0.3%) were called active.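 How the source made its calls: active means compounds that reduce the energy-transfer binding signal between the protein and its labelled peptide by more than half; inactive means the rest.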 The entries come from a sample that favours actives as a whole.
The compounds below were run against Mothers against decapentaplegic homolog 3 (Homo sapiens) (UniProt P84022) (assay: blockers of Smad3 binding to FoxH1 – biochemical, TR-FRET, primary screen (AID 630;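 further: 0% = Smad3 plus labelled peptide maximal FRET and 100% = peptide-only background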)). Conditions: TR-FRET Smad3/Dy647-FoxH1 peptide binding, europium anti-His; at 25 µM; active compounds read high.
Mothers against decapentaplegic homolog 3 (Homo sapiens), sequence (P84022 whole entry, looked up): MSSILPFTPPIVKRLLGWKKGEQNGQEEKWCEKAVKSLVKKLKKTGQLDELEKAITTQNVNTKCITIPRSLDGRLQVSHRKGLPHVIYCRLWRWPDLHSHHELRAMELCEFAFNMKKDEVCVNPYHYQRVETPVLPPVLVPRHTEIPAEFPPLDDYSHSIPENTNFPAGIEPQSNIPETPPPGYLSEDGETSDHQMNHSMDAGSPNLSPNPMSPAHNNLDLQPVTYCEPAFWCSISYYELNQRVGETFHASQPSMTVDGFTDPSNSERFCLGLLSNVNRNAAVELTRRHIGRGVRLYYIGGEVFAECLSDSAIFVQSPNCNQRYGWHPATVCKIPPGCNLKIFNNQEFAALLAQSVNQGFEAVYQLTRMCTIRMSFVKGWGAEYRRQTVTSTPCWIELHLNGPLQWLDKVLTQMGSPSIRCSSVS
With O=C(Nc1cccc2ccccc12)N1CCN(Cc2ccc3c(c2)OCO3)CC1 the inhibition was 8.91% (inactive). O=C(OCC#CCSc1nnc(-c2ccncc2)o1)c1sc2ccccc2c1Cl was tested, and the inhibition was 8.98% (inactive). In the case of C/C(N[O-])=C(\C)[N+]([O-])=[Co].CC(=N\[O-])/C(C)=N/[O-].[CH2-]CCN1CCOCC1.c1ccncc1, the inhibition is reported as 25% (inactive). In the case of CCC(c1nnnn1C1CCCC1)N1CCN(C(=O)c2ccco2)CC1 (stereo not given), the inhibition is reported as 56.9% (active). In the case of CCn1c(C)nc2cc(C(=O)NNS(=O)(=O)c3ccc(C)cc3C)ccc21, the inhibition is reported as 2.77% (inactive). In the case of N#CC1=C(SCc2ccc(C#N)cc2)N=C(N)C(c2nc(-c3ccccc3)cs2)C12CCCCC2 (stereo not given), the inhibition is reported as -3.23% (inactive). For O=C(COc1ccccc1)Nc1nonc1NC(=O)COc1ccccc1, the inhibition was 8.67% (inactive). For Cc1ccc(CS(=O)(=O)CCC(=O)NC2CC2)cc1, the inhibition was 6.21% (inactive). O=C(Nc1ccc(Oc2ccccc2)cc1)c1ccco1 was tested, and the inhibition was -3.88% (inactive). With Cc1cccc(C(=O)Nc2ccccc2N2CCN(c3ccc(F)cc3)CC2)c1 the inhibition was 3.31% (inactive). In the case of C[C@H](CCC(=O)O)[C@@H]1CC[C@@H]2[C@H]3CC[C@H]4C[C@@H](O)CC[C@]4(C)[C@@H]3C[C@H](O)[C@]21C, the inhibition is reported as -5.18% (inactive). For c1ccc(CC2CCN(c3nc4ccccc4n4cnnc34)CC2)cc1, the inhibition was -10% (inactive). For Cc1nn(-c2ncc(C(F)(F)F)cc2Cl)c(=O)n1-c1ccccc1, the inhibition was 9.91% (inactive). CN(C)C(=O)c1cc(Br)ccc1Cl was tested, and the inhibition was 1.18% (inactive). In the case of Cc1cc(C)n(-c2cc(Oc3ccccc3)ncn2)n1, the inhibition is reported as 3.36% (inactive). For O=C(O)c1c(Br)c(Br)c(Br)c(Br)c1C1c2ccc(O)cc2Oc2cc(O)ccc21, the inhibition was 93.1% (active). In the case of CS(=O)(=O)N(CC(=O)N1CCN(c2ccc(F)cc2)CC1)C1CCCCC1, the inhibition is reported as -8.5% (inactive). In the case of O=C(CCN1CCc2ccccc2C(O)(c2ccccc2)C1)c1ccc2c(c1)OCCO2 (stereo not given), the inhibition is reported as 8.66% (inactive). For Cc1cccc(N2CCN(C(=O)c3cnn4c(C(F)F)cc(-c5ccccc5)nc34)CC2)c1C, the inhibition was 8.08% (inactive). For COc1ccc(NC(=S)N2N=CCC2c2ccccc2)cc1 (stereo not given), the inhibition was -1.54% (inactive). In the case of Cc1ccc(S(=O)(=O)N(C)C2(C)CCS(=O)(=O)C2)cc1 (stereo not given), the inhibition is reported as -7.37% (inactive). For C[C@@]12CC[C@H]3c4ccc(O)cc4CC[C@@H]3[C@H]1CC[C@H]2OC(=O)CCC1CCCC1, the inhibition was 39.6% (inactive). For COC(=O)Nc1ccc(S(=O)(=O)N2CCN(CCN3C(=O)C4C5C=CC(C5)C4C3=O)CC2)cc1 (stereo not given), the inhibition was 6.97% (inactive). For CCOC(=O)CN(Cc1ccc(OC)c(OC)c1)S(=O)(=O)c1ccc(OC)cc1, the inhibition was 3.33% (inactive). With COCCOCCn1cnc2ccccc21 the inhibition was 8.15% (inactive). With COc1cccc(N=c2oc3c(C)ncc(CO)c3cc2C(N)=O)c1 the inhibition was 10.9% (inactive). For COc1ccc(CN(CC(=O)NC2CCCC2)C(=O)CCC(=O)Nc2cc(C)on2)cc1, the inhibition was -0.48% (inactive). With CCCCCCOc1ccc(OC(=O)c2cccnc2)cc1 the inhibition was 0.33% (inactive). For Cc1ccc(-c2cc(C(=O)NCC3CCCO3)c3ccccc3n2)o1 (stereo not given), the inhibition was 0.54% (inactive). In the case of COc1ccc(C(=O)Nc2ccc(CN3CCOCC3)cc2)cc1, the inhibition is reported as 11% (inactive). With CCOc1cc2[nH]c(=S)n(Cc3ccc(C(=O)NCCOC)cc3)c(=O)c2cc1OCC the inhibition was -0.98% (inactive). In the case of O=C(O)COc1c(Cl)cc(Cl)c2cccnc12, the inhibition is reported as -8.45% (inactive). For CCOc1ccc(S(=O)(=O)NCC2CCCO2)cc1 (stereo not given), the inhibition was -12% (inactive). CC(=O)c1ccc(-n2nnnc2SCC(=O)N2CCN(C(=O)c3ccco3)CC2)cc1 was tested, and the inhibition was 6.3% (inactive). O=C(Cc1ccc(-n2c(=O)c3sccc3n(Cc3ccc(F)cc3)c2=O)cc1)NCc1ccco1 was tested, and the inhibition was -21.8% (inactive). For COc1ccc(C(C#N)Nc2ccccc2C)cc1 (stereo not given), the inhibition was -2.51% (inactive). With COc1ccc(C(C)=O)cc1CN1C(=O)NC2(CCCCC2C)C1=O (stereo not given) the inhibition was 3.22% (inactive). With CCOCCOCCC(C(=O)O)P(=O)(c1ccccc1)c1ccccc1 (stereo not given) the inhibition was 71.7% (active). For O=C(O)/C=C/C(=O)Nc1ccc2c(c1)-c1ccccc1C2, the inhibition was 0.91% (inactive). COc1ccc(C2=NO[C@@H]3C(=O)N(Cc4ccccc4)C(=O)[C@H]23)cc1OC was tested, and the inhibition was 4.9% (inactive). With Cc1noc(COc2ccccc2OCc2onc(C)c2Cl)c1Cl the inhibition was -10.7% (inactive). In the case of Cc1cc(NC(=O)CS(=O)(=O)c2cn(C)c3ccccc23)no1, the inhibition is reported as -0.74% (inactive). For C=CCN(C(=O)Cn1ncc2c1-c1cc(C)ccc1OC2)c1ccccc1, the inhibition was -12.8% (inactive). With CC(O)CN(Cc1ccc(Cl)cc1)CC(C)O (stereo not given) the inhibition was 0.45% (inactive). CCCn1c(C)cc(C(=O)COC(=O)c2c(C)nn(-c3ccccc3)c2C)c1C was tested, and the inhibition was -7.34% (inactive). With CC(C)Oc1ccc(Oc2ccc(C(F)(F)F)cn2)cc1 the inhibition was 0.6% (inactive). In the case of CCN1C(=O)C(CC(=O)Nc2cc(C)ccc2C)SC1=Nc1ccc(S(N)(=O)=O)cc1 (stereo not given), the inhibition is reported as -12.6% (inactive). In the case of CCOCCCNC(=O)C(NC(=O)c1ccc(=O)[nH]c1)c1ccc(C)cc1 (stereo not given), the inhibition is reported as -19.1% (inactive). CS(=O)(=O)c1ccc(/C=N/NC(N)=S)cc1 was tested, and the inhibition was 20.2% (inactive). Cc1oc2nc(SCC(=O)Nc3ccc(S(N)(=O)=O)cc3)nc(NC(=O)c3ccccc3)c2c1C was tested, and the inhibition was -117% (inactive). For COc1ccc(C)cc1S(=O)(=O)NCCc1ccccc1, the inhibition was 7.34% (inactive). For Cc1cccn2c(=O)c(/C=C(\C#N)S(=O)(=O)c3ccc(Cl)cc3)c(N3CCC(C(N)=O)CC3)nc12, the inhibition was 0.22% (inactive). Cc1c(O)c(Br)c(C)c(O)c1Br (tested in a mixture with another compound) was tested, and the inhibition was 94% (active). Cc1ccc(-n2c(=O)cc(N3CCN(Cc4ccccc4)CC3)[nH]c2=O)cc1 was tested, and the inhibition was 2.1% (inactive). With Cc1cccc(-n2c(Cc3cc(=O)[nH]c(=O)[nH]3)nnc2SC(C)C)c1 the inhibition was 62% (active). With Cn1nc(-c2ccccc2)c(-c2nc(-c3ccc(Cl)cc3)no2)c1Cl the inhibition was 2.93% (inactive). In the case of CC(C)(C)c1ccc(C(=O)NCC(=O)OCN2C(=O)c3ccccc3C2=O)cc1, the inhibition is reported as -15.4% (inactive). For FC(F)(F)c1ccc2nnc(-c3c(Cl)cccc3Cl)n2c1, the inhibition was -1.74% (inactive). In the case of CC1=NN(c2ccccc2)C(=O)[C@H]1N=Nc1ccc(S(N)(=O)=O)cc1, the inhibition is reported as -0.1% (inactive). For N#CC1=C(N)N(c2ccccc2)C2=C(C(=O)CCC2)C1c1ccccc1 (stereo not given), the inhibition was -6.32% (inactive). Cn1c(Cn2nnc3ccccc32)nnc1SCC(=O)c1ccccc1F was tested, and the inhibition was 16.9% (inactive). COC(=O)c1ccc(CSc2nc3cc(Cl)ccc3o2)cc1 was tested, and the inhibition was 8.67% (inactive). For Cc1ccc(C)c(N2C(=O)CS/C2=N\NC(=O)c2ccccc2Cl)c1, the inhibition was 3.21% (inactive). For O=C1CSC(c2ccc(Cl)cc2)N1 (stereo not given), the inhibition was 13.1% (inactive). In the case of O=C(NC1(C(F)(F)F)NC(=O)N(Cc2cccnc2)C1=O)c1ccccc1Cl (stereo not given), the inhibition is reported as 40.1% (inactive). For Oc1c(Br)cc(CN(Cc2cc(Br)c(O)c(Br)c2)C2CCCCC2)cc1Br, the inhibition was 98.7% (active). In the case of Cc1ccc(C2C(C#N)C(C#N)N3CCCN23)cc1 (stereo not given), the inhibition is reported as -8.98% (inactive). In the case of O=C(Cc1c[nH]c2ccccc12)OCCOC(=O)Cc1c[nH]c2ccccc12, the inhibition is reported as 0.81% (inactive). With COC(=O)c1ccccc1Sc1c(/C=N/OCc2ccc(Cl)cc2)c(C(F)(F)F)nn1C the inhibition was 1.08% (inactive). In the case of Cn1cc(S(=O)(=O)N2CCN(c3ccc(F)cc3)CC2)c(=O)n(C)c1=O, the inhibition is reported as -0.19% (inactive). Cc1ccc(-c2cnc(NC(=O)CCC(=O)N(C)Cc3ccccc3)n2C)cc1 was tested, and the inhibition was 8.43% (inactive). For CC(C)CNC(=S)NNC(=O)c1nn(C)cc1Cl, the inhibition was 3.44% (inactive). With O=C(O)c1nn(-c2ccc(Cl)cc2)c2c1C(=O)c1ccccc1C2=O the inhibition was 53.4% (active). In the case of Cc1ccc(S(=O)(=O)N(c2cccc(C)c2)C2CCS(=O)(=O)C2)cc1 (stereo not given), the inhibition is reported as 0.21% (inactive). CC(C)CCNC(=O)Cn1c(=O)oc2cc(S(=O)(=O)N3CC(C)CC(C)C3)ccc21 (stereo not given) was tested, and the inhibition was 7.82% (inactive). In the case of CCOC(=O)c1c(NC(=O)CCl)sc(C(=O)N(CC)CC)c1C, the inhibition is reported as 14.1% (inactive). With CC1CCCCC1NC(=O)C1CCCN1S(=O)(=O)c1cccc2nsnc12 (stereo not given) the inhibition was -19.4% (inactive). For Cc1nn(Cc2ccccc2)c2c1C(c1ccccc1)C(C#N)=C(N)O2 (stereo not given), the inhibition was 5.74% (inactive). With O=C(O)c1ccc(C(=O)c2ccccc2C(=O)O)cc1C(=O)O the inhibition was 63.5% (active). With OC(COc1ccc2ccccc2c1)Cn1cncn1 (stereo not given) the inhibition was 6.06% (inactive). For CCOc1c(Cl)cc(/C=N/O)cc1OC, the inhibition was 5.66% (inactive). CCOc1ccc(N=C2NC(=O)S/C2=C\c2ccc(O)cc2)cc1 was tested, and the inhibition was -8.11% (inactive). In the case of O=C(Cc1c(O)c2ccccc2[nH]c1=O)NCc1ccccc1, the inhibition is reported as 7.06% (inactive). With CCOCCCNC(=O)C(NC(=O)CNC(=O)c1ccccc1)c1ccc(C)cc1 (stereo not given) the inhibition was -6.68% (inactive). CCOC(=O)C(C)n1cnc2sc(C)c(C)c2c1=O (stereo not given) was tested, and the inhibition was 5.75% (inactive). O=C(c1cc2sccc2n1Cc1ccc(F)cc1)N1CCc2ccccc21 was tested, and the inhibition was 4.44% (inactive). For CCN(CC)Cc1cc(C(C)=O)ccc1O, the inhibition was -9.81% (inactive). With CC1CCN(C(=O)c2cc3nc(C4CC4)cc(C(F)(F)F)n3n2)CC1 the inhibition was 6.46% (inactive). In the case of CCOC(=O)c1ccc2c(c1)nc(SCC(=O)NC(C)C)n2CC, the inhibition is reported as 20% (inactive). With CCOC(=O)C1=C(C)NC(SC)=NC1c1ccccc1 (stereo not given) the inhibition was -3.1% (inactive).
